{
  "source": "PubChem BioAssay (NCATS)",
  "note": "Inconclusive results are not listed. Active and inactive are the calls of the source. Calls follow the shape of the dose curve; as a rule, active = well fitted inhibition curve with a large enough effect; inconclusive = small, poorly fitted or top-dose-only effect; inactive = flat fitted curve, though single readings scatter. Potency is read from the fitted curve at half-maximal effect.",
  "data": [
    {"system": "CP262", "test": "qHTS profiling for inhibitors of Plasmodium falciparum proliferation (AID 504749); also: nearly all actives have a fitted effect of over 60% in size;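 as to activity, negative = inhibition: 0% = DMSO vehicle and full inhibition = artemisinin control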", "details": "P. falciparum in erythrocytes, SYBR Green DNA, 72 h; series mostly up to 28.7 µM; activity, negative = inhibition: at the top concentration", "method_in_brief": "(§1)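 Quantitative HTS: compounds pinned into medium, infected erythrocytes added (0.3% parasitemia, 2.5% hematocrit), 72 h culture at 37 C under 5% CO2. Saponin/Triton lysis with SYBR Green I, overnight RT, then fluorescence read.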", "values": [
      {"smiles": "CCCCC[C@H](O)/C=C/[C@H]1[C@H](O)CC(=O)[C@@H]1C/C=C\\CCCC(=O)O", "activity, negative = inhibition": "6.66% (inactive)"},
      {"smiles": "O=C(CCCN1CCC(C(=O)c2ccc(F)cc2)CC1)c1ccc(F)cc1", "activity, negative = inhibition": "0.157% (inactive)"},
      {"smiles": "O=C1N=C2SCCN2C(=O)C1Cc1ccc(Cl)cc1", "note": "(centres undefined)", "activity, negative = inhibition": "6.66% (inactive)"},
      {"smiles": "O=c1[nH]c(=O)n([C@H]2C[C@H](O)[C@@H](CO)O2)cc1/C=C/Br", "activity, negative = inhibition": "2.84% (inactive)"},
      {"smiles": "CC(C)NCC(O)COc1ccccc1-n1cccc1", "note": "(centres undefined)", "activity, negative = inhibition": "1.5% (inactive)"},
      {"smiles": "CN(Cc1ccccc1)Cc1ccccc1", "activity, negative = inhibition": "-0.292% (inactive)"},
      {"smiles": "OCc1ccccc1", "activity, negative = inhibition": "0% (inactive)"},
      {"smiles": "O=[n+]1ccn([O-])c2ccccc21", "activity, negative = inhibition": "12.7% (inactive)"},
      {"smiles": "CC(=O)NCCCS(=O)(=O)O", "activity, negative = inhibition": "-9.62% (inactive)"},
      {"smiles": "Cc1cccc(Nc2ncccc2C(=O)O)c1C", "activity, negative = inhibition": "1.15% (inactive)"},
      {"smiles": "CCCCC(CC)CCC(CC(C)C)OS(=O)(=O)O", "note": "(centres undefined)", "activity, negative = inhibition": "3.29% (inactive)"},
      {"smiles": "C[C@H](N)C(=O)N[C@@H](C)P(=O)(O)O", "activity, negative = inhibition": "7.31% (inactive)"},
      {"smiles": "CC(=O)Nc1ccc(NC(=S)NC(=O)c2ccc(C(C)(C)C)cc2)cc1", "activity, negative = inhibition": "11.7% (inactive)"},
      {"smiles": "CO/N=C(\\C(=O)N[C@@H]1C(=O)N2C(C(=O)[O-])=C(C[n+]3cccc4c3CCC4)CS[C@H]12)c1csc(N)n1", "activity, negative = inhibition": "-0.0071% (inactive)"},
      {"smiles": "Cc1cc(-c2ccc(N=Nc3ccc4c(S(=O)(=O)O)cc(S(=O)(=O)O)c(N)c4c3O)c(C)c2)ccc1N=Nc1ccc2c(S(=O)(=O)O)cc(S(=O)(=O)O)c(N)c2c1O", "activity, negative = inhibition": "0% (inactive)"},
      {"smiles": "CCC(C(=O)NC(N)=O)c1ccccc1", "note": "(centres undefined)", "activity, negative = inhibition": "3.54% (inactive)"},
      {"smiles": "CCc1ncnc2cc(OC)c(OC)cc12", "activity, negative = inhibition": "0.589% (inactive)"},
      {"smiles": "Cc1ncc(C[n+]2csc(CCO)c2C)c(N)n1", "activity, negative = inhibition": "0% [at 12.8 µM] (inactive)"},
      {"smiles": "O[C@@H]([C@H](O)[C@H](O)CBr)[C@H](O)CBr", "activity, negative = inhibition": "-2.46% (inactive)"},
      {"smiles": "O=[N+]([O-])c1c(Cl)cccc1-c1c[nH]cc1Cl", "activity, negative = inhibition": "-0.0918% (inactive)"},
      {"smiles": "C[C@@](Cc1ccc(O)c(O)c1)(NN)C(=O)O", "activity, negative = inhibition": "0.513% (inactive)"},
      {"smiles": "CC(=O)Oc1cc(C(F)(F)F)ccc1C(=O)O", "activity, negative = inhibition": "0% [at 12.8 µM] (inactive)"},
      {"smiles": "O=P(O)(O)CP(=O)(O)O", "activity, negative = inhibition": "11.5% (inactive)"},
      {"smiles": "CCCCC[C@H](O)/C=C/[C@@H]1[C@H]2C/C(=C/CCCC(=O)O)O[C@H]2C[C@H]1O", "activity, negative = inhibition": "0.976% (inactive)"},
      {"smiles": "Cc1c(C)c2c(c(C)c1OC(=O)CCC(=O)O)CC[C@@](C)(CCC[C@H](C)CCC[C@H](C)CCCC(C)C)O2", "activity, negative = inhibition": "2.53% (inactive)"}
    ]},
    {"system": "CP265", "test": "qHTS profiling for inhibitors of Plasmodium falciparum proliferation (AID 504749); also: nearly all actives have a fitted effect of over 60% in size;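 as to activity, negative = inhibition: 0% = DMSO vehicle and full inhibition = artemisinin control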", "details": "P. falciparum in erythrocytes, SYBR Green DNA, 72 h; series mostly up to 28.7 µM; activity, negative = inhibition: at the top concentration", "method_in_brief": "as §1", "values": [
      {"smiles": "CCCCC[C@H](O)/C=C/[C@H]1[C@H](O)CC(=O)[C@@H]1C/C=C\\CCCC(=O)O", "activity, negative = inhibition": "0.208% (inactive)"},
      {"smiles": "O=C(CCCN1CCC(C(=O)c2ccc(F)cc2)CC1)c1ccc(F)cc1", "activity, negative = inhibition": "-14.1% (inactive)"},
      {"smiles": "C(=C\\c1ccncc1)/c1ccccc1", "activity, negative = inhibition": "2.35% (inactive)"},
      {"smiles": "O=C1N=C2SCCN2C(=O)C1Cc1ccc(Cl)cc1", "note": "(centres undefined)", "activity, negative = inhibition": "0.513% (inactive)"},
      {"smiles": "CCCCCCCCCCCC(=O)N(CCO)CCO", "activity, negative = inhibition": "10.7% (inactive)"},
      {"smiles": "Cc1nc(NS(=O)(=O)c2ccc(N)cc2)nc(C)c1Br", "activity, negative = inhibition": "0.786% (inactive)"},
      {"smiles": "O=c1[nH]c(=O)n([C@H]2C[C@H](O)[C@@H](CO)O2)cc1/C=C/Br", "activity, negative = inhibition": "12.9% (inactive)"},
      {"smiles": "CC12CCC(C[N+](C)(CCC[N+](C)(C)C)C1)C2(C)C", "note": "(centres undefined)", "activity, negative = inhibition": "2.53% (inactive)"},
      {"smiles": "CC(C)NCC(O)COc1ccccc1-n1cccc1", "note": "(centres undefined)", "activity, negative = inhibition": "2.45% (inactive)"},
      {"smiles": "F[Si-2](F)(F)(F)(F)F", "activity, negative = inhibition": "5.52% (inactive)"},
      {"smiles": "CN(Cc1ccccc1)Cc1ccccc1", "activity, negative = inhibition": "5.47% (inactive)"},
      {"smiles": "O=[n+]1ccn([O-])c2ccccc21", "activity, negative = inhibition": "3.7% (inactive)"},
      {"smiles": "OCC(O)CO", "activity, negative = inhibition": "5.19% (inactive)"},
      {"smiles": "CC(=O)NCCCS(=O)(=O)O", "activity, negative = inhibition": "5.84% (inactive)"},
      {"smiles": "CCN(CC)CCOc1ccc2nc(N(C)C)sc2c1", "activity, negative = inhibition": "2.27% (inactive)"},
      {"smiles": "Cc1cccc(Nc2ncccc2C(=O)O)c1C", "activity, negative = inhibition": "6.78% (inactive)"},
      {"smiles": "CCCCC(CC)CCC(CC(C)C)OS(=O)(=O)O", "note": "(centres undefined)", "activity, negative = inhibition": "14.3% (inactive)"},
      {"smiles": "C[C@H](N)C(=O)N[C@@H](C)P(=O)(O)O", "activity, negative = inhibition": "2.12% (inactive)"},
      {"smiles": "CN1CCc2c(c3ccccc3n2Cc2ccccc2)C1", "activity, negative = inhibition": "-29.2% [at 12.8 µM] (inactive)"},
      {"smiles": "CO/N=C(\\C(=O)N[C@@H]1C(=O)N2C(C(=O)[O-])=C(C[n+]3cccc4c3CCC4)CS[C@H]12)c1csc(N)n1", "activity, negative = inhibition": "2.36% (inactive)"},
      {"smiles": "Cc1cc(-c2ccc(N=Nc3ccc4c(S(=O)(=O)O)cc(S(=O)(=O)O)c(N)c4c3O)c(C)c2)ccc1N=Nc1ccc2c(S(=O)(=O)O)cc(S(=O)(=O)O)c(N)c2c1O", "activity, negative = inhibition": "8.58% (inactive)"},
      {"smiles": "CCC(C(=O)NC(N)=O)c1ccccc1", "note": "(centres undefined)", "activity, negative = inhibition": "2.86% (inactive)"},
      {"smiles": "Cn1cc(NC(=O)c2cc(NC(=O)c3cc(NC=O)cn3C)cn2C)cc1C(=O)NCCC(=N)N", "Potency": "11.2 µM (active)"},
      {"smiles": "CCc1ncnc2cc(OC)c(OC)cc12", "activity, negative = inhibition": "-0.91% (inactive)"},
      {"smiles": "Cc1ncc(C[n+]2csc(CCO)c2C)c(N)n1", "activity, negative = inhibition": "-3.37% [at 12.8 µM] (inactive)"},
      {"smiles": "O[C@@H]([C@H](O)[C@H](O)CBr)[C@H](O)CBr", "activity, negative = inhibition": "3.18% (inactive)"},
      {"smiles": "O=[N+]([O-])c1c(Cl)cccc1-c1c[nH]cc1Cl", "activity, negative = inhibition": "-14.6% (inactive)"},
      {"smiles": "C[C@@](Cc1ccc(O)c(O)c1)(NN)C(=O)O", "activity, negative = inhibition": "-14.2% (inactive)"},
      {"smiles": "CC(=O)Oc1cc(C(F)(F)F)ccc1C(=O)O", "activity, negative = inhibition": "1.59% [at 12.8 µM] (inactive)"}
    ]}
  ]
}
